Here are results for 20 compounds from PubChem BioAssay (NCI).

About 79,000 compounds went through this panel and 15% of them were active in at least one assay; those are over-represented in the sample as a whole. Unmarked numbers belong to inactive results. Activity calls are given as the source filed them. No stated cut-off is given here; in the data, active means growth inhibition above about 70%; inactive means the rest.

Assay [1] is described as follows: NCI Yeast Anticancer Drug Screen. Data for the rad50 strain (AID 155).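 Further: 0% = growth of vehicle-only cultures of the same strain.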 To be noted: S. cerevisiae rad50 strain growth inhibition; at 50.0 µM; active compounds read high. Summed up: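 A DNA repair-deficient yeast mutant serves as the test organism; compound-induced growth inhibition is calculated against vehicle-treated cells.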
Assay [2] in a line: NCI Yeast Anticancer Drug Screen. Data for the mec2-1 strain (AID 157). Conditions: S. cerevisiae mec2-1 strain, at 50.0 µM, active compounds read high. Summed up:
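Mutant yeast (mec2-1) grown with compound; growth inhibition relative to vehicle control reported.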

A short description of assay [3]: NCI Yeast Anticancer Drug Screen. Data for the sgs1 mgt1 strain (AID 161).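 Further: 0% = growth of cultures given vehicle only.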 To be noted: S. cerevisiae sgs1 mgt1 strain, at 50.0 µM, active compounds read high. Summed up: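 This yeast growth screen uses a strain with defined DNA-repair lesions; compound-treated growth is compared with vehicle-treated growth.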
A short description of assay [4]: NCI Yeast Anticancer Drug Screen. Data for the cln2 rad14 strain (AID 165).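 Further: 0% = growth equal to vehicle treated cultures.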 Conditions: S. cerevisiae cln2 rad14 strain, at 50.0 µM, active compounds read high. Summed up: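 Readout is yeast growth inhibition versus vehicle-treated controls, using a strain with cln2 and rad14 alterations exposed to compound.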
Assay [5] is described as follows: NCI Yeast Anticancer Drug Screen. Data for the bub3 strain (AID 167). Conditions: S. cerevisiae bub3 mutant strain, at 50.0 µM, active compounds read high. Summed up:
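Inhibition values come from growth of compound-treated mutant yeast normalised to vehicle-treated controls.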

The nature of assay [6]: NCI Yeast Anticancer Drug Screen. Data for the mlh1 rad18 strain (AID 175). To be noted: S. cerevisiae mlh1 rad18 strain growth inhibition; at 50.0 µM; active compounds read high. Summed up: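 Genetically defined yeast (DNA repair-deficient) exposed to compounds; growth inhibition determined relative to vehicle.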

With `CN(C)/C=N/c1cc(=O)n(C)c(=O)n1C`, the growth inhibition in assay [1] was 48.2%; in assay [2], 13.4%; in assay [3], 1.85%; in assay [4], 2.9%; in assay [5], -18.1%; in assay [6], -16.4%.
As to `Oc1nc(-c2ccccc2)sc1-c1ccccc1`, the growth inhibition is -6.05% in assay [1]; 16.9% in assay [2]; -0.5% in assay [3]; -24% in assay [4]; -10.7% in assay [5]; -9.15% in assay [6].
Consider `Cc1cc(N(CCC#N)CCC#N)ccc1/C=C1N=C(/C=C\c2ccccc2)N(c2ccc(C(=O)O)cc2)C\1=O`, for which the growth inhibition is -3.65% in assay [1]; -45.5% in assay [2]; -16.9% in assay [3]; -6.3% in assay [4]; -16.4% in assay [5]; -26.1% in assay [6].
As for `O=c1[nH]c2ccccc2nc1/C=C/n1c(=S)[nH]c2ccccc21`, the growth inhibition in assay [1] is -31.4%; in assay [2], -28.2%; in assay [3], -46.4%; in assay [4], -16.6%; in assay [5], -33.5%; in assay [6], -20.7%.
In the case of `NC(=O)n1ncc(Cl)c(Cl)c1=O`, the growth inhibition was -7.25% in assay [1]; -1.5% in assay [2]; 2.1% in assay [3]; 4.3% in assay [4]; -1.8% in assay [5]; 7.35% in assay [6].
On to `O=S1(=O)CC(Cl)C(I)C1` (stereo not given), for which the growth inhibition in assay [1] is 99.4% (active); in assay [2] it was 99.7% (active); in assay [3] it was 99.5% (active); in assay [4], 98.8% (active); in assay [5] it was 99.5% (active); in assay [6], 99.2% (active).
For the compound `CCOC(=O)C1SC(=Nc2ccc(Cl)c(Cl)c2)N=C1C` (stereo not given), the growth inhibition in assay [1] is -29.9%; in assay [2] it was -2.8%; in assay [3], -6.4%; in assay [4], 5.9%; in assay [5], -11.7%; in assay [6] it was -10.1%.
On to `O=C(O)CCC(CCC(=O)O)(C(=O)O)C(=O)O`, for which the growth inhibition is 5.8% in assay [1]; -7.85% in assay [2]; -6.1% in assay [3]; -41% in assay [4]; -0.85% in assay [5]; 2.9% in assay [6].
For the compound `CCN(CC)CC(OC(C)=O)c1ccc2ccc3ccc(O)cc3c2c1` (stereo not given), the growth inhibition in assay [1] was 15.9%; in assay [2], 7.85%; in assay [3] it was -7.55%; in assay [4] it was -5.55%; in assay [5] it was -3.25%; in assay [6], 19.1%.
`O=C(OCc1ccccc1)c1ccc(Cl)cc1`: the growth inhibition in assay [1] was 22.9%; in assay [2] it was 5.7%; in assay [3], 20.6%; in assay [4], 15.2%; in assay [5], -1.65%; in assay [6], 4.4%.
`O=c1c2ccccc2n2c(-c3ccccc3O)nnc2n1-c1ccccc1`: the growth inhibition is 6.5% in assay [1]; 14.8% in assay [2]; 35.1% in assay [3]; 26.2% in assay [4]; 6.6% in assay [5]; 18.2% in assay [6].
Take `O=[N+]([O-])c1ccc(N=Nc2ccc(N(CCO)CCO)cc2)cc1`: the growth inhibition in assay [1] is -5.7%; in assay [2], -8.35%; in assay [3] it was 24%; in assay [4], 1.25%; in assay [5] it was 20.2%; in assay [6], 6.1%.
In the case of `CCCCCC(CSCC)C(=O)/C=C/c1ccccc1` (stereo not given), the growth inhibition in assay [1] was 8.3%; in assay [2], 1.4%; in assay [3], -7%; in assay [4], -1.55%; in assay [5] it was 18.6%; in assay [6], 5.6%.
Take `CCCCC(CC)/C(C)=N/NC(N)=O` (stereo not given): the growth inhibition in assay [1] was 4.7%; in assay [2], 9.55%; in assay [3], -5.3%; in assay [4] it was -9.1%; in assay [5] it was -1.15%; in assay [6], -11.5%.
On to `Cc1cccc(C2=N/C(=C\c3c(O)ccc4ccccc34)C2=O)c1`, for which the growth inhibition in assay [1] was 6.55%; in assay [2], 7.1%; in assay [3], 0.9%; in assay [4] it was 6.55%; in assay [5], 10.9%; in assay [6] it was -6.65%.
As for `c1ccc(CNc2cnccn2)cc1`, the growth inhibition in assay [1] was -20.5%; in assay [2], 10.7%; in assay [3] it was -7.75%; in assay [4] it was -22.1%; in assay [5], -3.7%; in assay [6] it was -4.95%.
For `Nc1cccc(S(N)(=O)=O)c1`, the growth inhibition in assay [1] was 10.4%; in assay [2] it was -5.65%; in assay [3] it was -0.85%; in assay [4], -40%; in assay [5], 12.2%; in assay [6], 1.4%.
Regarding `CCOC(=O)c1c(/N=C/c2cc(Br)cc(Br)c2O)sc2c1CCCC2`, the growth inhibition is -14.2% in assay [1]; -19.1% in assay [2]; -13.2% in assay [3]; -15.1% in assay [4]; -13.9% in assay [5]; -25.1% in assay [6].
`CC1=CC2N(C=C1)C(c1cccc([N+](=O)[O-])c1)=NON2c1cc(C)ccn1` (stereo not given): the growth inhibition was 7.05% in assay [1]; 0.95% in assay [2]; 6.85% in assay [3]; 13.6% in assay [4]; -1% in assay [5]; 23.9% in assay [6].
As for `NC(=O)CCCC(C(N)=O)(c1ccccc1)c1ccccc1`, the growth inhibition was 9.2% in assay [1]; 13.3% in assay [2]; 3.25% in assay [3]; -11.2% in assay [4]; -7.15% in assay [5]; -3.9% in assay [6].
